Source: PubChem BioAssay
Pf growth 48h: P. falciparum growth inhibition at 48 hours (one generation). P. falciparum luciferase growth in erythrocytes, 48 h. Potency, µM (doses to about 28.7 µM), for the others: top-dose activity change, negative = inhibition, usual class: inhibitors. 5.9% of 310,000 active; further: potency means the concentration at half of the fitted maximal effect; on the % scale 0 is the no-effect control and ±100 the full control effect
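Luciferase-expressing parasites in RBCs, 2% Hct / 0.1% parasitemia final; RPMI 1640 + 0.5% Albumax; 37 C, 5% CO2, one generation; luminescence read-out, lower signal = inhibition.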
Marburg entry inh: blocks Marburg virus binding to or entry into cells; Marburg virus pseudotyped entry inhibition, cell reporter; Potency, µM (series often up to 37.8 µM), inactives show at the top dose activity change, negative = inhibition, hits mostly inhibitors; 1.8% of 300,000 active; AID 540276; calls by dose curve; tested in HEK293 cells; further: potency means the concentration at half of the fitted maximal effect; on the % scale 0 is the no-effect control and ±100 the full control effect
Lassa entry inh: Lassa virus entry inhibition; 1.2% of 300,000 active; Potency, µM (titrated, usually from 37.9 µM), inactives show at the top dose activity change, negative = inhibition, usual class: inhibitors; Lassa virus pseudotype entry inhibition, cell reporter; calls by dose curve; tested in HEK293 cells; further: potency means the concentration at half of the fitted maximal effect; on the % scale 0 is the no-effect control and ±100 the full control effect; nearly all actives have a fitted effect of over 50% in size
Shiga inhibitor: blocks Shiga toxin action in Vero cells | Vero cells, Shiga toxin protein synthesis inhibition reporter | inhibition, % at 38.7 µM | 9.2% of 290,000 active | AID 2315; in the data active means inhibition mostly above about 28%, no sharp cut-off; inactive means mostly below about 43%; further: 0% is about no effect
Pf growth 96h: P. falciparum growth inhibition at 96 hours | P. falciparum luciferase reporter growth, 96 h | Potency, µM (titrated, usually from 28.7 µM), for the others: top-dose activity change, negative = inhibition, usual class: inhibitors | 6.9% of 320,000 active | AID 504834; further: potency means the concentration at half of the fitted maximal effect; on the % scale 0 is the no-effect control and ±100 the full control effect
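Two parasite generations (96 h, 37 C, 5% CO2) of compound exposure in infected erythrocytes (0.05% parasitemia, 2% hematocrit). Luciferase-reporter P. falciparum; decreased luminescence indicates inhibited growth, aimed at apicoplast-acting delayed death.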
CHX counter: affects cycloheximide protein synthesis inhibition readout, counter-screen | max response, % | 12% of 300,000 active | AID 2314 | cell reporter, cycloheximide protein synthesis inhibition counterscreen; in the data active means max response mostly above about 13%, no sharp cut-off; inactive means mostly below about 14%; further: read at 38.3 µM for the half of the compounds with a filed dose; 0% is about no effect
The depositor's hits bear a star; ? = inconclusive; . = not tested or not shown; [ ] = dose if it differs, or a comment. A selection: hits, their analogues and other compounds. The true share with any hit is near 19%. Unless noted, the call rests on the fitted dose curve; in most records, active means well fitted inhibition curve with a large enough effect; inconclusive means small, poorly fitted or top-dose-only effect, or another doubt; inactive means no such curve, though single readings can be large or run the other way.

SMILES | Pf growth 48h | Marburg entry inh | Lassa entry inh | Shiga inhibitor | Pf growth 96h | CHX counter
COC(=O)c1ccc(NC(=O)CCN2CCN(c3ccccc3)CC2)cc1 | ? | -2.4% | ? | 3.9 | -25.9% | -1.5
COc1ccc(C)cc1NC(=O)c1cc(S(=O)(=O)NCCC2=CCCCC2)ccc1F | . | . | 12.3%[46.1 µM] | . | . | .
Cc1ccc(NC(=O)c2cccc3c2C(=O)N(C2CCCCC2)C3)cc1 | 5.2% | -16.0% | ? | -11.0 | 11.7µM* | -1.5
Cc1nonc1N1CCN(Cc2cn[nH]c2-c2ccc(F)cc2F)CC1 | 10.2% | ? | ? | -8.1 | ? | -0.9
COc1ccc2[nH]c(=O)c(CN(Cc3cccs3)C(=S)Nc3cccc(C)c3)cc2c1 | 14.7µM* | 4.47µM* | ? | -5.0 | ? | -0.8
Cc1cc(NC(=O)CSCC(=O)Nc2cc(C(F)(F)F)ccc2N2CCCCC2)no1 | . | -9.6% | -0.5% | . | . | .
C/C(CC(=O)Nc1ccc(Cl)c(C(F)(F)F)c1)=N\NC(=O)c1cc2ccccc2cc1O | ? | ? | ? | -7.1 | ? | 12.7*
O=C(c1cccc(Cl)c1)N1CCN(Cc2ccc3c(c2)OCO3)CC1 | ? | . | . | 4.5 | 6.9% | 8.3
O=C(CCl)N(c1ccc(Cl)cc1)c1c[nH]c2ccccc12 | 2.33µM* | ? | ? | -13.9 | . | 11.7
Cc1nc(N2CCN(Cc3ccc4c(c3)OCO4)CC2)c2cc(-c3ccccc3)sc2n1 | 11.7µM* | 7.94µM* | -10.2%[46.1 µM] | -1.6 | ? | 29.3
COC(=O)CCC(=O)c1oc2ccccc2c1NC(=O)CCCN1C(=O)c2ccccc2C1=O | 30.2% | 1.1% | -4.6% | 21.6 | 9.28µM* | 12.5
COc1ccc(-c2csc(NC(=O)CSCc3c(C)noc3C)n2)c(OC)c1 | ? | -0.7% | ? | . | 10.4µM* | .
O=C(O)c1cccc(CN2C(=O)SC(Nc3ccccc3)C2=O)c1 (stereo unspecified) | 10.6% | 9.9% | 21.9% | 16.5 | 26.7% | 16.9*
CCOC(=O)N1CCN(C(=O)CCCOc2ccccc2)CC1 | 161.7% | ? | ? | 112.9* | . | 28.8*
COc1ccccc1/C=C/C(=O)NCCc1ccccn1 | 115.4% | 14.2%[46.1 µM] | ? | 87.5* | 0.5% | 55.5*
COc1cccc2cc(-c3ccccc3)c(=O)oc12 | 103.7% | ? | 7.7%[46.1 µM] | 103.9* | 24.0% | 47.8*
Brc1ccc(-c2nn3c(-c4ccncc4)nnc3s2)o1 | 6.0% | -0.1% | . | 12.6 | 45.5% | 1.8
COCCn1c(C)cc(C(=O)Cn2nc(C(=O)O)c3ccccc3c2=O)c1C | 115.1% | ? | 1.6% | 20.2 | 22.1% | 16.7
CC12CN3CCN(C1)CC(C)(C3)C2=NN | ? | -29.6%[14.2 µM] | -6.5% | 74.1* | ? | 20.6*
CCN(CC)c1ccc(NC(=O)CNCc2ccccc2Cl)c(C)c1 | 2.4%[0.00184 µM] | -1.3%[46.1 µM] | 10µM* | 35.3 | ? | 11.9
Cc1ccc(CNC(=O)c2nn(C)c3c2CS(=O)(=O)c2ccccc2-3)cc1 | -2.1% | . | 7.5%[46.1 µM] | 16.6 | 142.9% | -0.3
O=C(c1cnn2c1NC(c1ccco1)CC2C(F)(F)F)N1CCN(c2cccc(Cl)c2)CC1 (stereo unspecified) | ? | ? | 12.6µM* | 1.3 | . | 6.9
COc1ccc(NC(=O)CSc2nnc(COc3ccccc3)n2Cc2ccco2)cc1OC | ? | -16.1% | 5.9% | 17.4 | 30.7% | -7.8
O=C(NC1CC1)C(=O)c1c[nH]c2ccccc12 | 18.8% | . | . | 99.9* | 9.6% | 19.1*
COC(=O)c1ccc(OCC(O)CNC2CCCC2)cc1 (stereo unspecified) | -8.2% | -0.2%[46.1 µM] | 9.1%[46.1 µM] | 16.0 | -7.6% | -0.1
SMILES | Pf growth 48h | Marburg entry inh | Lassa entry inh | Shiga inhibitor | Pf growth 96h | CHX counter
CCOc1ccc(S(=O)(=O)N(C)c2ccc(OCC(=O)Nc3nc4ccccc4s3)cc2)cc1 | 0.0% | ? | ? | -9.3 | ? | 0.2
Cc1ccc(S(=O)(=O)N(c2cccc(C(F)(F)F)c2)C2C=CS(=O)(=O)C2)cc1 (stereo unspecified) | . | -22.9% | -2.4% | -11.0 | 16.5µM* | -4.5
CC(=O)O[C@H]1CC(C)(C)C(=C=C/C(C)=C/C=C/C(C)=C/C=C/C=C(C)/C=C/C=C(\C)C(=O)C[C@@]23O[C@]2(C)C[C@@H](O)CC3(C)C)[C@](C)(O)C1 | 9.28µM* | . | . | 2.0 | ? | -1.7
COCCNC(=O)c1c(N)n(CCCn2ccnc2)c2nc3ccccc3nc12 | 7.38µM* | 27.1%[46.1 µM] | 22.2% | 9.5 | ? | -1.9
COc1ccc(C=CN(CCc2ccc(OC)c(OC)c2)C(=O)c2ccccn2)cc1 | . | -10.7%[14.2 µM] | . | . | . | .
COc1ccc(C)cc1Nc1n[n+](C)c(-c2c3ccccc3cc3ccccc23)s1 | ? | . | . | 15.0 | ? | 6.9
O=C(Cc1ccccc1[N+](=O)[O-])N1CCN(c2ccc(F)cc2)CC1 | -2.8% | 4.9%[46.1 µM] | 14.0%[46.1 µM] | 12.0 | 39.4% | 8.1
O=C(O)c1nc2ccccc2nc1C(=O)O | 100.3% | 9.4% | 10.6% | 80.9* | ? | 46.0*
Cn1c(=O)c2c(nc(SCCN3CCCCC3)n2Cc2ccccc2)n(C)c1=O | ? | ? | 3.9% | -14.9 | 2.33µM* | -1.2
COc1cc2ncc(S(=O)(=O)c3ccccc3)c(N3CCC4(CC3)OCCO4)c2cc1OC | ? | . | . | -11.2 | 17.1% | -1.2
Cc1cccc(NC2=NC3(CCCCC3)N=C(N)N2)c1C | . | 3.0% | 2.0% | -16.4 | ? | -4.5
O=C(Nc1ccc2oc(-c3ccccc3)nc2c1)C1CCCO1 (stereo unspecified) | 236.1% | ? | ? | 66.5* | 344.3% | 45.3*
COc1ccc(N=Nc2ccc(CO)cc2)cc1 | . | ? | 1µM* | . | . | .
O=C(NCCCN1CCCC1=O)Nc1ccc(Cl)cc1 | . | ? | 24.8% | . | . | .
Cc1ccc(O)c(C(=O)CC(=O)c2ccc(Cl)cc2)c1 | ? | . | . | 96.4* | ? | 38.3*
Cc1ccc2oc(=O)c3cc(C(=O)NCCCN4CCCCCC4)sc3c2c1 | ? | ? | 4.5%[46.1 µM] | 1.1 | 43.4% | -6.5
COc1ccc(/C=C/C(=O)c2sc(-c3ccccc3)nc2C)cc1 | -19.2% | -16.7% | -22.6% | -11.3 | -13.4% | -0.3
CCC(NC(=S)NC1CCCCC1)c1ccccc1 (stereo unspecified) | ? | . | . | -8.4 | ? | -2.1
N#CCC(=O)Nc1ccc(C(=O)NNC(=S)NC2CC2)cc1 | 36.0% | 8.2% | ? | . | 40.3% | .
O=C(Nc1ccc(-c2nc3ccccc3o2)cc1)C1CCCO1 (stereo unspecified) | 113.1% | ? | ? | 73.4* | . | 37.3*
Cc1ccc(-c2cc(C(F)(F)F)n3ncc(C(=O)NCc4ccco4)c3n2)cc1 | -20.2% | -20.6% | -0.5% | 1.9 | ? | 1.0
O=C(CCN1CCN(c2ccccc2)CC1)Nc1ccc(Cl)cc1 | -4.7% | -5.0% | 1.9% | -3.4 | 3.7µM* | 3.2
O=S(=O)(NC1CCCCC1N1CCOCC1)c1ccc(Cl)cc1 (stereo unspecified) | 7.4% | 0.0%[46.1 µM] | 9.8% | -11.1 | 1.2% | -1.1
Cc1ccc(N)c(C(=O)c2ccc(Br)cc2)c1 | 28.5% | ? | 7.4%[46.1 µM] | 30.0 | -7.2% | 24.5
CN1CCc2c(sc(/N=C/c3c[nH]c4ccccc34)c2C#N)C1 | ? | ? | 25.0% | 12.6 | ? | 9.6
